# High-throughput results deposited in PubChem BioAssay by several laboratories.
# An excerpt weighted towards active compounds, which were near 3.6% of everything screened.
# TROY signal inh – inhibitors of TROY-driven NF-kB signaling, primary screen, Q293 LMP1-TROYcd cells, NF-kB luciferase, uHTS; Q293 LMP1-TROYcd NF-kB luciferase reporter, 4 h; 360,000 compounds, 0.98% hits; inhibition, % at 10 µM;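 active means compounds whose plate-normalised and pattern-corrected inhibition of the luciferase reporter signal at the single screening dose is 50% or more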
# HSF1 inhib – HSF1 inhibitors in luciferase reporter cells, primary screen, cell-based, NIH3T3, luminescence; NIH3T3-HGL HSE-luciferase, MG132-induced, luminescence 8 h; active compounds read low; activity change, negative = inhibition, % at 7.5 µM (by protocol); 300,000 compounds, 0.77% hits; AID 2098, 2009;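 active means more than half of replicate wells show activity change below -50%, luminescence cut by over half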;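 further: luciferase reports HSF-1 transcriptional activity via heat shock element; 0% = median of DMSO wells and -100% = zero luminescence signal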
# LGR2 antag – inhibitors of bursicon-induced LGR2 CRE-luciferase signal, primary screen, cell-based, HEK293, CRE-luciferase reporter, bursicon stimulation; bursicon-stimulated, 4 h; Drosophila bursicon receptor LGR2 (rickets); 380,000 compounds, 0.35% hits; inhibition, % at 9.99 µM;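 active means drop in luminescence signal, shown as inhibition above about 50% in the replicate tests, limit read from the data, passing the limit was not always enough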;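 further: agonist challenge used bursicon conditioned medium at about half maximal strength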
# EBV LMP1 NFkB – EBV LMP1-driven NF-kappaB luciferase reporter inhibitors, primary screen, cell-based, luminescence, single point | LMP1-induced NF-kappaB luciferase reporter cells | inhibition, % at 12.5 µM | 350,000 compounds, 0.69% hits; in the data active means inhibition above about 41%;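 further: 0% = neutral control wells and 100% = reference inhibitor control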
# HSF-1 act – HSF-1 activators, primary screen, NIH3T3-HGL cells, MG132 stress, luminescence, single point; 300,000 compounds, 1.7% hits; activation, % at 9 µM; NIH3T3-HGL HSF-1 luciferase reporter, 8 h; 100% = twice DMSO control signal;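 active means mean replicate activation of at least 50% with a set share of replicates each reaching 50%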;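 further: 0% = median of the neutral control wells and 100% = twice that signal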
# TWEAK Fn14 block – inhibitors of TWEAK-Fn14 signaling, primary screen, luciferase reporter cells, uHTS; TWEAK-stimulated Fn14 reporter cells, luciferase luminescence, 8 h; inhibition, % at 10 µM; AID 1159606, 2016; 360,000 compounds, 2% hits; in the data active means inhibition above about 50%
# Active calls of the source: *; / = no result given.
SMILES,TROY signal inh,HSF1 inhib,LGR2 antag,EBV LMP1 NFkB,HSF-1 act,TWEAK Fn14 block
C[C@@H]1CCCCO[C@H](CN(C)C(=O)Cc2ccccc2)[C@@H](C)CN([C@H](C)CO)C(=O)c2cc(NS(=O)(=O)c3ccc(F)cc3)ccc2O1,/,/,8,/,/,/
CCCCOc1ccc2c(c1)C(=O)c1cc(O)ccc1-2,-63,39,-124,-28,64*,-4
CCOc1ccccc1N1CCN(CC(=O)NC(C)c2ccccc2)CC1 (stereo unspecified),-12,-61*,-6,-1,-67,0
C[C@@H]1CN([C@H](C)CO)C(=O)c2cccc(NC(=O)c3ccncc3)c2O[C@H]1CN(C)S(=O)(=O)c1cn(C)cn1,/,/,-7,/,/,/
C[C@H](CO)N1C[C@H](C)[C@@H](CN(C)Cc2ccc(-c3ccccc3)cc2)Oc2ccc(NC(=O)Cc3cn(C)c4ccccc34)cc2C1=O,/,/,-9,/,/,/
COc1cccc(-c2nc3n(n2)C(c2cccs2)C(C(=O)Nc2cccnc2)=C(C)N3)c1 (stereo unspecified),-11,2,11,50*,-3,-11
COCC(=O)Nc1ccc2c(c1)C(=O)N(C)[C@@H]1CC[C@H](CC(=O)NCC3CCCCC3)O[C@@H]1CO2,/,/,-4,/,/,/
O=C1CC(c2ccccc2)CC(O)=C1C=Nc1cccc(Cl)c1 (stereo unspecified),3,79,1,-8,120*,21
CCCc1ccc(C(C)NC(=O)c2cnccn2)cc1 (stereo unspecified),/,/,/,13,/,85*
CC(C)NC1=C(Cl)C(=O)c2ccccc2C1=O,-28,51,/,-17,70*,14
COc1ccc(NC(=O)c2cccc(NC(=O)c3ccccc3)c2)cc1,-26,16,-7,-25,3,-13
CC(C)C(NC(=O)C1CCCCC1)C(=O)Nc1ccncc1 (stereo unspecified),-3,/,/,-7,/,2
Fc1ccccc1N1CCN(c2cnc3ccccc3n2)CC1,12,36,/,-26,62*,44
O=C(Nc1ccc(Cl)c(C(F)(F)F)c1)NC1CC2CCCC(C1)N2Cc1ccccc1 (stereo unspecified),/,15,82*,/,30,/
O=C(/C(=C(\[O-])c1ccccc1)[n+]1ccc2ccccc2c1)c1ccc([N+](=O)[O-])cc1,-45,-64*,-24,-12,-72,6
O=C(CSCc1nc2ccccc2[nH]1)Nc1ccccc1,-14,-4,-17,59*,20,9
Cc1sc2nc(SCC(=O)OC(C)C)n(C)c(=O)c2c1C,32,-1,/,47*,5,22
CCOc1c(Br)cc(CNc2ccc(N3CCOCC3)cc2)cc1OC,35,-20,6,8,-26,-1
COc1cccc(NC(=O)Nc2nc(SC)ns2)c1,-10,3,0,-35,22,56*
COc1ccccc1N1CCN(CCCNC(=O)C2CCCN(c3ncnc4c3nc3n4CCCCC3)C2)CC1 (stereo unspecified),-6,-6,-18,66*,-1,-7
CCN(CC)c1ccc(/C=N\NC(N)=O)cc1,-25,-2,-13,0,-7,2
Cc1cc(N)ccc1-n1nc2ccccc2n1,-19,-2,-20,4,-8,-5
CCC(C)NC(=O)c1c(N)n(/N=C/c2cccnc2)c2nc3ccccc3nc12 (stereo unspecified),-15,-11,/,-3,3,51*
CCc1ccc(NC(=O)CN(c2ccccc2)S(=O)(=O)N(C)C)cc1,8,13,-24,-7,60*,-2
Cc1cc(C(=O)COC(=O)c2ccc(O)cc2O)c(C)n1-c1ccc(OC(F)F)cc1,3,/,2,17,/,15
C[C@@H]1CN([C@H](C)CO)C(=O)Cc2cc(NC(=O)C3CC3)ccc2O[C@H]1CN(C)CC1CC1,/,/,-3,/,/,/
COC(=O)c1ccccc1NC(=O)c1ccc(COc2cc(C)cc(C)c2)o1,1,-8,-10,0,-1,-6
COc1cccc(C(=O)COc2cccc(NC(=O)c3cccc([N+](=O)[O-])c3)c2)c1,/,/,/,26,/,64*
COc1ccc(/C=C(/C(=O)c2cccs2)N2C=CC=CC2=C(C#N)C#N)cc1,40,99,/,0,177*,34
O=C(CC1CC1)N1[C@H](CO)[C@@H](c2ccccc2)C12CN(Cc1ccncc1)C2,/,/,11,/,/,/
